Source: PubChem BioAssay (several laboratories)
Mot1-301 SUMO = inhibitors of SUMOylation pathway: yeast Mot1-301 growth rescue; S. cerevisiae Mot1-301 growth rescue, ATP luminescence, 38.5C; percent above DMSO median, 100 means doubled; growth rescue, % at 18.8 µM; 1% of 320,000 active; AID 2716;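 active means every valid replicate shows activation above 250% relative to neutral control wells; inactive means the rest, any valid replicate at or below 250%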
AI-2 QS modul = modulators of Vibrio harveyi AI-2 quorum sensing system | Vibrio harveyi JMH597 AI-2 luminescence/OD600 ratio, 9 h; active compounds read low; strain lacks LuxN and CqsS sensors; 0 = neutral-control median | activity change, % at 7.5 µM | 0.4% of 300,000 active; in the data active means activity change below about -75%, passing the limit was not always enough;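 further: luminescence divided by OD600 gain over 9 h not by final OD600 alone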
Efflux pump inh = inhibitors of Candida antifungal efflux pumps expressed in yeast; S. cerevisiae Candida pump triplex, Nile Red efflux; inhibition, % at 10 µM; 0.44% of 330,000 active; AID 485275;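 active means plate passing quality check with inhibition over a set limit, or well fluorescence over plate mean plus 4 SD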;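 further: Nile Red retained in pooled yeast measured as flow cytometry median fluorescence; higher means more Nile Red kept so more efflux inhibition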
ATG4B inh = inhibitors of human ATG4B cysteine protease; 0.51% of 340,000 active; inhibition, % at 8.33 µM; Q9Y4P1; ATG4B cleavage of LC3-PLA2, NBD-HPC fluorescence, 1 h; in the data active means inhibition above about 40%
Target sequence (Q9Y4P1 whole entry, looked up): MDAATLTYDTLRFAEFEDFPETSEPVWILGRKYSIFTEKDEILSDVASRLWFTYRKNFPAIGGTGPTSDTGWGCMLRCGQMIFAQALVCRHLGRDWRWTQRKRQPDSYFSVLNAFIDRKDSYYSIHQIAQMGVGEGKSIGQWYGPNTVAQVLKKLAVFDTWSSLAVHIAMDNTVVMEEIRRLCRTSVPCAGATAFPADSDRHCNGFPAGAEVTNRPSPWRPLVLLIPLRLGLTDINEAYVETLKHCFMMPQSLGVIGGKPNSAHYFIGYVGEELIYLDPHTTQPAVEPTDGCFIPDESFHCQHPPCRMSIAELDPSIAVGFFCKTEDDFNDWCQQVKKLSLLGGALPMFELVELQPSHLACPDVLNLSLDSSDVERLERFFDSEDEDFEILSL
V-ATPase pHluor = alters yeast V-ATPase proton transport; S. cerevisiae, pHLuorin cytosolic pH fluorescence; response, % at 10 µM; 0.37% of 350,000 active; in the data active means response mostly above about 7.3%, no sharp cut-off; inactive means mostly below about 5.4%; further: actives read high
Cmpd fluor yeast = flagged as fluorescent in efflux inhibitor counter-screen. shares compounds with Efflux pump inh. S. cerevisiae AD/pABC3, compound fluorescence, flow cytometry. fluorescence ratio to DMSO, % at 10 µM. 4% of 1,700 active. AID 588517;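 active means fluorescence ratio to DMSO above its plate's cutoff, the plate mean ratio plus 5 SD, cut at about 210% in these data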;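 further: unstained yeast with no Nile Red so the signal is compound autofluorescence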
Mdr1 pump inh = blocks the Candida albicans Mdr1 efflux pump in yeast; shares compounds with Efflux pump inh; S. cerevisiae AD/CaMDR1, Nile Red efflux, flow cytometry; inhibition, % at 10 µM; 1% of 1,700 active; in the data active means inhibition above about 26%;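 further: higher means more Nile Red retained so more efflux inhibition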
CaCdr2 efflux inh = Candida Cdr2 efflux pump inhibition; 4% of 1,700 active; Nile Red retention ratio vs DMSO, % at 10 µM; S. cerevisiae AD/CaCDR2, Nile Red retention, flow cytometry; AID 588520; shares compounds with Efflux pump inh; in the data active means Nile Red retention ratio vs DMSO above about 190%;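 further: higher ratio means more blocking of Cdr2 efflux of the dye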
CaCdr1 efflux inh = blocks the Candida albicans Cdr1 efflux pump in yeast; shares compounds with Efflux pump inh; S. cerevisiae AD/CaCDR1, Nile Red efflux, flow cytometry; inhibition, % at 10 µM; 1% of 1,700 active;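 active means inhibition above the screen-wide mean plus twice its standard deviation, cut at about 32% in these data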
ATG4B conf = confirmation of human ATG4B inhibitors. ATG4B protease fluorescent substrate cleavage assay. AID 504757. shares compounds with ATG4B inh. 92% of 320 active. inhibition, % at 8.33 µM; in the data active means inhibition above about 39%
PLA2 ctr = inhibits human PLA2, flagging false ATG4B inhibitors. shares compounds with ATG4B inh. purified PLA2, NBD-C6-HPC fluorescence, 45 min. inhibition, % at 8.33 µM. 66% of 1,600 active. AID 588402; in the data active means inhibition above about 50%
Of the large screens only hits and unclear results are named; the others gave an inactive call (follow-up assays come after a bar, where shown). Hits are enriched below; roughly 2.5% of the tested compounds scored in any of these assays.

CCN(CC)S(=O)(=O)c1cccc(C(=O)OCC(=O)c2ccc3c(c2)NC(=O)CO3)c1	none
Cc1ccc(C)c(NC(=S)NNC(=O)c2csc3c2CCCC3)c1	none (no result: Mot1-301 SUMO)
O=C(O)c1ccccc1NS(=O)(=O)c1cccc2nsnc12	Efflux pump inh 0.7 | Cmpd fluor yeast inactive | Mdr1 pump inh inactive | CaCdr2 efflux inh inactive | CaCdr1 efflux inh inactive
Cc1ccccc1S(=O)(=O)Nc1nc2ccccc2nc1N1CCc2ccccc2C1	Efflux pump inh 7.5, ATG4B inh 43.1 | Cmpd fluor yeast inactive | Mdr1 pump inh inactive | CaCdr2 efflux inh inactive | CaCdr1 efflux inh inactive | ATG4B conf 62.0 | PLA2 ctr inactive
O=C(c1ncn(Cc2ccccc2)c1C(=O)N1CCc2ccccc2C1)N1CCc2ccccc2C1	none (no result: AI-2 QS modul)
CC(=O)Nc1ccc(S(=O)(=O)Nc2nc3ccccc3nc2N2CCc3ccccc3C2)cc1	none
Nc1c(Cl)cc(C2=NCCn3nc4ccccc4c32)cc1Cl	Efflux pump inh 0.6 | Cmpd fluor yeast inactive | Mdr1 pump inh inactive | CaCdr2 efflux inh inactive | CaCdr1 efflux inh inactive
Cc1ccccc1C(=O)N1CCC(C(=O)NC2CCCC2)CC1	none
CC(=O)c1c(N2CCOCC2)[nH]c(-c2ccccc2)nc1=S	none | Cmpd fluor yeast inactive | Mdr1 pump inh inactive | CaCdr2 efflux inh inactive | CaCdr1 efflux inh inactive
CCOC(=O)c1nc(Nc2ccccc2C)c2ccccc2n1	Efflux pump inh 0.9 | Cmpd fluor yeast inactive | Mdr1 pump inh inactive | CaCdr2 efflux inh inactive | CaCdr1 efflux inh inactive
CCN(CC)c1ccc(/C=C2\CCC(/C=N/NC(=O)c3ccc(=O)n(C)c3)=C2N2CCOCC2)cc1	Efflux pump inh 1.0 | Cmpd fluor yeast inactive | Mdr1 pump inh inactive | CaCdr2 efflux inh inactive | CaCdr1 efflux inh inactive
O=c1[nH]c(S)c(/C=C2\C=Nc3ccccc32)s1	Efflux pump inh 0.5 | Cmpd fluor yeast inactive | Mdr1 pump inh inactive | CaCdr2 efflux inh inactive | CaCdr1 efflux inh inactive
O=C1CC(c2ccco2)Sc2ccccc2N1 (configuration not stated)	none | Cmpd fluor yeast inactive | Mdr1 pump inh inactive | CaCdr2 efflux inh inactive | CaCdr1 efflux inh inactive
CCOC(=O)Cn1c(=O)oc2cc(S(=O)(=O)NCCC(C)C)ccc21	none
C[C@H]1CN([C@@H](C)CO)C(=O)c2cccc(NC(=O)Nc3ccc(C(F)(F)F)cc3)c2O[C@@H]1CN(C)C(=O)Nc1ccc(F)cc1	none (no result: AI-2 QS modul) | Cmpd fluor yeast inactive | Mdr1 pump inh inactive | CaCdr2 efflux inh inactive | CaCdr1 efflux inh inactive
CC(=O)c1c(N2CCN(Cc3ccccc3)CC2)[nH]c(-c2ccccc2)nc1=S	Efflux pump inh 0.5 | Cmpd fluor yeast inactive | Mdr1 pump inh inactive | CaCdr2 efflux inh inactive | CaCdr1 efflux inh inactive
Cc1ccc(OCCCCN2CCC(C)CC2)cc1	none
Cc1ccccc1C(=O)NC(=S)Nc1ccc2[nH]c(=O)[nH]c2c1	none
COc1ccc(C(=O)NCc2ccc3c(c2)OCO3)cc1S(=O)(=O)N(C)Cc1ccccc1	Efflux pump inh 7.6 | Cmpd fluor yeast inactive | Mdr1 pump inh inactive | CaCdr2 efflux inh inactive | CaCdr1 efflux inh inactive
CCn1ncc(Br)c1C(=O)Nc1cc(C)cc(C)c1	Efflux pump inh 6.5 | Cmpd fluor yeast inactive | Mdr1 pump inh inactive | CaCdr2 efflux inh inactive | CaCdr1 efflux inh inactive
COC(=O)c1c(NC(=O)c2ccn(C)n2)sc2c1CCC2	none | Cmpd fluor yeast inactive | Mdr1 pump inh inactive | CaCdr2 efflux inh inactive | CaCdr1 efflux inh inactive
